This passage reports potency estimated from few doses results from paper PMC11062922 (Nature Chemical Biology, 2023).

Like-named read-outs stand apart in the source and are kept apart here.

What all share (set-up): species or system human, MV4-11 + K-562 + COLO205 + SK-N-BE2 + OVCAR-8
In one assay the test system is CDK7. To be noted: read-out: apparent Kd, compound concentrations: 100 nM and 1000 nM (sheet 'Samples'), n = 1.
The next assay has as its system EPHA4. Particulars: read-out: apparent Kd; compound concentrations: 100 nM and 1000 nM (sheet 'Samples'), CATDS: 4.9130602297819598E-2; n = 1.
In another assay the test system is EPHA5. To be noted: read-out: apparent Kd, compound concentrations: 100 nM and 1000 nM (sheet 'Samples'), n = 1.
In a further assay the test system is EPHB2. To be noted: read-out: apparent Kd; compound concentrations: 100 nM and 1000 nM (sheet 'Samples'), CATDS: 5.6373238091853198E-2; n = 1.
The subject of the next assay is EPHB4. Particulars: read-out: apparent Kd, compound concentrations: 100 nM and 1000 nM (sheet 'Samples'), n = 1.
For another assay, the system named is ERCC2. Particulars: read-out: apparent Kd, compound concentrations: 100 nM and 1000 nM (sheet 'Samples'), n = 1.
The test system of a further assay is FER. To be noted: read-out: apparent Kd, compound concentrations: 100 nM and 1000 nM (sheet 'Samples'), n = 1.
For another assay, the system named is GAK. Particulars: read-out: apparent Kd, compound concentrations: 100 nM and 1000 nM (sheet 'Samples'), n = 1.
A further assay relates to GSK3A. Particulars: read-out: apparent Kd, compound concentrations: 100 nM and 1000 nM (sheet 'Samples'), n = 1.
A further assay relates to PIK3CB. Particulars: read-out: apparent Kd, compound concentrations: 100 nM and 1000 nM (sheet 'Samples'), n = 1.
The test system of another assay is PRKAA1. To be noted: read-out: apparent Kd; compound concentrations: 100 nM and 1000 nM (sheet 'Samples'), CATDS: 4.9195025679132399E-2; n = 1.
A further assay deals with PRKAG2. To be noted: read-out: apparent Kd; compound concentrations: 100 nM and 1000 nM (sheet 'Samples'), CATDS: 5.0151658649726198E-2; n = 1.
The subject of a further assay is PTK2B. To be noted: read-out: apparent Kd; compound concentrations: 100 nM and 1000 nM (sheet 'Samples'), CATDS: 5.5106996532726202E-2; n = 1.
The test system of another assay is PTK2. To be noted: read-out: apparent Kd; compound concentrations: 100 nM and 1000 nM (sheet 'Samples'), CATDS: 5.55941477403585E-2; n = 1.
The next assay relates to RPS6KA6. Particulars: read-out: apparent Kd; compound concentrations: 100 nM and 1000 nM (sheet 'Samples'), CATDS: 5.82257386615097E-2; n = 1.
In the next assay the test system is TNK1. To be noted: read-out: apparent Kd, compound concentrations: 100 nM and 1000 nM (sheet 'Samples'), n = 1.
A further assay deals with TNK2. Particulars: read-out: apparent Kd, compound concentrations: 100 nM and 1000 nM (sheet 'Samples'), n = 1.
For a further assay, the system named is PIK3C3. To be noted: read-out: apparent Kd; compound concentrations: 100 nM and 1000 nM (sheet 'Samples'), CATDS: 0.106578843558364; n = 1.
The test system of the next assay is PIK3CA. To be noted: read-out: apparent Kd; compound concentrations: 100 nM and 1000 nM (sheet 'Samples'), CATDS: 0.31694320747902399; n = 1.
The subject of another assay is CIT. To be noted: read-out: apparent Kd; compound concentrations:100 nM and 1000 nM (sheet 'Samples'); n = 1.
The test system of the next assay is CSNK1A1. Particulars: read-out: apparent Kd; compound concentrations:100 nM and 1000 nM (sheet 'Samples'); n = 1.
Another assay concerns CSNK1D. To be noted: read-out: apparent Kd; compound concentrations:100 nM and 1000 nM (sheet 'Samples'); n = 1.
Another assay has as its system CSNK1E. Particulars: read-out: apparent Kd; compound concentrations:100 nM and 1000 nM (sheet 'Samples'); n = 1.
The test system of another assay is MAPK14. Particulars: read-out: apparent Kd; compound concentrations: 100 nM and 1000 nM (sheet 'Samples'), CATDS: 6.0932890746218903E-2; n = 1.
In another assay the test system is MAPK9. Particulars: read-out: apparent Kd; compound concentrations:100 nM and 1000 nM (sheet 'Samples'); n = 1.
For another assay, the system named is MAPKAPK2. To be noted: read-out: apparent Kd; compound concentrations:100 nM and 1000 nM (sheet 'Samples'); n = 1.
Another assay has as its system PIK3CD. To be noted: read-out: apparent Kd; compound concentrations:100 nM and 1000 nM (sheet 'Samples'); n = 1.
The next assay has as its system PKN3. To be noted: read-out: apparent Kd; compound concentrations:100 nM and 1000 nM (sheet 'Samples'); n = 1.
Another assay relates to PRKX. To be noted: read-out: apparent Kd; compound concentrations:100 nM and 1000 nM (sheet 'Samples'); n = 1.
The subject of another assay is PSMC3. To be noted: read-out: apparent Kd; compound concentrations:100 nM and 1000 nM (sheet 'Samples'); n = 1.
A further assay has as its system RIPK2. Particulars: read-out: apparent Kd; compound concentrations:100 nM and 1000 nM (sheet 'Samples'); n = 1.
The test system of a further assay is SIK3. To be noted: read-out: apparent Kd; compound concentrations:100 nM and 1000 nM (sheet 'Samples'); n = 1.
The next assay deals with TGFBR2. Particulars: read-out: apparent Kd; compound concentrations:100 nM and 1000 nM (sheet 'Samples'); n = 1.

As to `COc1ccc(Nc2nccc(N3CCC(NC(=O)C(C)c4ccc(Cl)cc4)C3)n2)cc1` (stereo not shown) [GSK1379735A], the potency estimated from few doses in the assay on CDK7 (CATDS: 6.6688716966174802E-2) was 733 nM; in the assay with EPHA4 it was 1410 nM; in the assay with EPHA5 (CATDS: 4.6938657100171297E-2) it was 1600 nM; in the assay on EPHB2, 1020 nM; in the assay on EPHB4 (CATDS: 6.1848145802902502E-2) it was 846 nM; with ERCC2 (CATDS: 7.18018036860264E-2) it was 641 nM. Further, the potency estimated from few doses with FER (CATDS: 6.7369227307756602E-2) was 719 nM; in the assay on GAK (CATDS: 6.1535147387706803E-2), 854 nM; in the assay on GSK3A (CATDS: 4.87406111355713E-2), 1440 nM; with PIK3CB (CATDS: 5.9648096714639699E-2), 910 nM; in the assay with PRKAA1, 1410 nM; in the assay on PRKAG2, 1340 nM. The potency estimated from few doses in the assay with PTK2B is 1080 nM; in the assay on PTK2, 1060 nM; in the assay with RPS6KA6 it was 956 nM; with TNK1 (CATDS: 9.1910216493779603E-2) it was 430 nM; in the assay with TNK2 (CATDS: 8.5615413066405396E-2) it was 479 nM.
Take `O=c1cc(N2CCOCC2)nc2n(Cc3cccc(Cl)c3Cl)ccn12` [GSK2286295A]: the potency estimated from few doses in the assay on CDK7 (CATDS: 8.4335056049156601E-2) is 923 nM; in the assay with EPHA5 (CATDS: 7.2696381065974702E-2), 1360 nM; in the assay on EPHB4 (CATDS: 7.5541211933236804E-2), 1220 nM; with ERCC2 (CATDS: 9.6102785253179598E-2), 687 nM; in the assay on FER (CATDS: 7.77606230380051E-2) it was 1130 nM; in the assay with GAK (CATDS: 7.8204164782115004E-2), 1110 nM. The potency estimated from few doses is 1220 nM with GSK3A (CATDS: 7.5555777377750599E-2); 554 nM with PIK3C3; 21.8 nM in the assay with PIK3CB (CATDS: 0.68027770173125801); 747 nM in the assay on TNK1 (CATDS: 9.2477692433592898E-2); 807 nM in the assay with TNK2 (CATDS: 8.9325991753534395E-2).
For the compound `Nc1c(C(=O)c2cccc(C(O)CO)c2)cnn1-c1ccc(F)cc1` (stereo not shown) [RO3200567-000], the potency estimated from few doses in the assay with CDK7 (CATDS: 0.117624966951351) is 1730 nM; with ERCC2 (CATDS: 0.117960560736162), 1710 nM; in the assay with FER (CATDS: 0.13650868273140601) it was 1200 nM; with GAK (CATDS: 0.12538076296612899), 1460 nM; with PIK3CA, 285 nM; with TNK1 (CATDS: 0.145879794624587), 1040 nM. In addition, the potency estimated from few doses with TNK2 (CATDS: 0.149039092060825) is 993 nM.
As for `Fc1ccc(-c2nc[nH]c2-c2ccncc2)cc1` [SB-217360], the potency estimated from few doses in the assay on CIT was 926 nM; with CSNK1A1 it was 98 nM; in the assay with CSNK1D it was 40.5 nM; in the assay with CSNK1E, 623 nM; in the assay on MAPK14, 445 nM; in the assay with MAPK9 it was 526 nM. The potency estimated from few doses with MAPKAPK2 is 83.8 nM; with PIK3CD, 114 nM; with PKN3, 212 nM; in the assay with PRKX, 77.5 nM; with PSMC3 it was 1190 nM; in the assay with RIPK2, 99.5 nM. The potency estimated from few doses was 1440 nM in the assay with SIK3 and 1140 nM in the assay on TGFBR2.
